According to PubChem BioAssay (NCI):
The panel holds about 79,000 compounds, 15% with a hit somewhere; the sample as a whole holds those more often. A number with no mark means an inactive call. Calls of active or inactive are those of the source. Cut-off read from the data, not from the text of the source: active = growth inhibition above about 70%; inactive = the rest.

How the values were obtained:
[1] = NCI Yeast Anticancer Drug Screen. Data for the rad50 strain (AID 155);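 note: 0% = growth of vehicle-only cultures of the same strain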; conditions: S. cerevisiae rad50 strain growth inhibition, stronger effect = higher value; at 50.0 µM unless noted
How it was run: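 A DNA repair-deficient yeast mutant serves as the test organism; compound-induced growth inhibition is calculated against vehicle-treated cells.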

[2] = NCI Yeast Anticancer Drug Screen. Data for the mec2-1 strain (AID 157); conditions: S. cerevisiae mec2-1 strain, stronger effect = higher value; at 50.0 µM unless noted
How it was run: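 Using mec2-1 yeast: add compound, measure growth, express inhibition versus vehicle-treated cultures.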

[3] = NCI Yeast Anticancer Drug Screen. Data for the sgs1 mgt1 strain (AID 161);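 note: 0% = growth of cultures given vehicle only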; conditions: S. cerevisiae sgs1 mgt1 strain, stronger effect = higher value; at 50.0 µM unless noted
How it was run: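 Compounds are added to genetically altered yeast, and growth is compared with cultures given vehicle alone to give percent inhibition.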

[4] = NCI Yeast Anticancer Drug Screen. Data for the cln2 rad14 strain (AID 165);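 note: 0% = growth equal to vehicle treated cultures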; conditions: S. cerevisiae cln2 rad14 strain, stronger effect = higher value; at 50.0 µM unless noted
How it was run: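 Yeast strain cln2 rad14, bearing defects in cell cycle control and DNA repair, serves as the test system; values reflect growth inhibition compared with vehicle.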

[5] = NCI Yeast Anticancer Drug Screen. Data for the bub3 strain (AID 167); conditions: S. cerevisiae bub3 mutant strain, stronger effect = higher value; at 50.0 µM unless noted
How it was run: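 Inhibition values come from growth of compound-treated mutant yeast normalised to vehicle-treated controls.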

[6] = NCI Yeast Anticancer Drug Screen. Data for the mlh1 rad18 strain (AID 175); conditions: S. cerevisiae mlh1 rad18 strain growth inhibition, stronger effect = higher value; at 50.0 µM unless noted
How it was run: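 Steps: expose repair-defective yeast to compound; measure growth; express inhibition against vehicle-treated controls.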

Structure (SMILES) | growth inhibition [1] | growth inhibition [2] [%] | growth inhibition [3] | growth inhibition [4] [%] | growth inhibition [5] | growth inhibition [6]
COCCC(=O)OCCC(C)OC (centres undefined) | 21.6% | -4.1 | 3.65% | 1.95 | -42.2% | -11.2%
Cc1noc(NS(=O)(=O)c2ccc(Nc3nc(CC(=O)Nc4ccccc4)cs3)cc2)c1C | 18.4% | -19.1 | 17.2% | 12.7 | -17.1% | 9.2%
c1ccc(N2CN(c3ccccc3)C2)cc1 | -19.4% | -8.25 | 4% | -11.6 | 5.6% | 15.8%
Nc1c(Cl)ccc2c(Cl)ccnc12 | -1.15% | -9.55 | -7.2% | -21.1 | -9.55% | 7.55%
CSCCC(NC(=O)OCc1ccccc1)C(=O)O (centres undefined) | -31.4% | -0.6 | 5.05% | -25.2 | -4.5% | -4.45%
CCOC(=O)CN(c1c(C)cc([N+](=O)[O-])c2ccccc12)S(=O)(=O)c1ccccc1 | 50.1% | 13.8 | 33.8% | 6.65 | 16.9% | 12.2%
CC[N+]1(CN2CCCCC2)CCCCC1 | 18.5% | -2.8 | 4% | -7.4 | -22.6% | 37.6%
CCCNCCCCCCNc1cc(OC)cc2cccnc12 | 54.9% | 6.05 | 39.7% | 63.4 | 31.9% | 54.3%
Cc1ccc(NC(=O)Oc2ccc(-c3ccccc3)cc2Br)c(Br)c1 | 52.1% | 58 | 54.6% | 40 | 51.9% | 53.7%
Cc1c2cc[n+](C)cc2c(C)c2c1oc1ccccc12 | 82.5% (active) | 62.1 | 78.8% (active) | 55.9 | 75.1% (active) | -38%
O=C1c2scc(-c3ccc(F)cc3)c2-n2cccc21 | 7.8% | 12.5 | 7.6% | 3.7 | 8.65% | 24.1%
CC1CC(C)OC(C(Br)CBr)O1 (centres undefined) | 5.05% | -10.9 | -4.8% | 15 | -13.9% | 12.1%
CC(C)NC(=O)OCc1c(COC(=O)NC(C)C)c2n(c1Br)CCC2 | 32.8% | 26.1 | -9.6% | 16.9 | 0.2% | -51.4%
CC1=CC(=C2C=C(C)C(=O)C(C)=C2)C=C(C)C1=O | 9.85% | -6.65 | 24.4% | -0.25 | 4.25% | 14.2%
C=CCOCn1cnc2c(N)ncnc21 | -35.9% | -59.9 | -24.1% | -0.6 | -11.3% | -36%
O=C(CN1CCCCCC1)Nc1ccc2c(c1)C(=O)c1ccc(NC(=O)CN3CCCCCC3)cc1C2=O | -12.3% | 37.8 | 51.1% | 38.6 | 8.95% | 36.4%
C=C1C(=O)OC2CC1C(OC(C)=O)CC1(C)OC1CCC1(C)OC1CCC2(C)O (centres undefined) | -4.4% | -0.1 | 1.05% | -2.7 | -9.55% | -3.4%
CCOC(=O)c1[nH]c(C)c(C#N)c1C | -34.4% | -26.6 | -12.7% | -34.6 | -20.8% | -19.1%
OCCNc1ncnc2c1ncn2C1OC(CO)C(O)C1O (centres undefined) | 6.3% | 5.25 | -12.3% | -23.9 | -20% | 22%
Cc1ccc(C)n1-c1ccccc1 | -12.6% | -37.5 | -7.75% | 9 | -8.2% | -19.4%

Structure (SMILES) | growth inhibition [1] | growth inhibition [2] [%] | growth inhibition [3] | growth inhibition [4] [%] | growth inhibition [5] | growth inhibition [6]
O=C1CN(CCN2CC(=O)N(CN3CCOCC3)C(=O)C2)CC(=O)N1CN1CCOCC1 | 9.55% | 3 | 2.6% | 3.8 | -16.1% | 83.9% (active)
O=[N+]([O-])c1ccc(CS(=O)Cc2ccccc2)cc1 (centres undefined) | 10.9% | -18.6 | 1.35% | 0.05 | 6.75% | 31.7%
CC1(C)C2CC(C(=O)O)C1C2 (centres undefined) | 2.75% | 5.8 | 2.05% | 3.8 | -10.8% | -19.1%
COC(=O)C(CCSC)NC(=O)C1CSC(C)(C)N1C=O (centres undefined) | 0.65% | 0.2 | 39.2% | -1.85 | 44.5% | -1.85%
[S-]c1n[n+](-c2ccccc2)cs1 | 2.95% | 2.1 | 0.15% | -5.25 | -23% | 3.1%
Cc1cccc(C)c1NC(=O)c1c(Cl)c(Cl)c(Cl)c(Cl)c1C(=O)O | -25.9% | 11.8 | -15.7% | -20 | 4.55% | -18.2%
O=C(O)Cc1cc2c(cc1I)OCO2 | -1.2% | 22.9 | 2.15% | -18.9 | -11.2% | -0.55%
Cc1cc(C)nc(/N=C(/N)Nc2ccc(S(=O)(=O)NC(=O)Nc3ccccc3)cc2)n1 | 21.5% | 2.55 | 5.8% | 1.8 | 0% | -4.2%
O=C1c2ccccc2CCC1c1ccccc1 (centres undefined) | -1.65% | -0.7 | -5.2% | -1.05 | -10.7% | -23.4%
COc1nc(NC2OC(COC(C)=O)C(OC(C)=O)C(OC(C)=O)C2OC(C)=O)c(N=CC=Nc2c(NC3OC(COC(C)=O)C(OC(C)=O)C(OC(C)=O)C3OC(C)=O)nc(OC)[nH]c2=O)c(=O)[nH]1 (centres undefined) | -11.3% | -8.45 | -2.65% | -16.8 | -5.6% | -11.5%
COc1cccc(N)c1N | 21.4% | -15.2 | -3.6% | 4.6 | -16.9% | -9.2%
CCc1c(C)[nH]c2ccc([N+](=O)[O-])cc12 | 18.2% | 3.25 | 6.7% | 19.9 | 23.2% | 26.4%
CCOC(=O)c1ccc(NC(=S)NC(=O)C(C)Oc2ccccc2)cc1 (centres undefined) | -10.9% | 40 | 44.8% | -21.2 | 37.8% | 25.2%
C=CCNc1nc(Cl)nc2c1cnn2C | 13.3% | -3 | -2.95% | -21.3 | 8.55% | -5.15%
CC1OC(O[C@H]2CC[C@]3(C)[C@H]4CC=C5[C@@H]6[C@@H](C)[C@H](C)CC[C@]6(C(=O)OC6OC(CO)C(O)C(O)C6O)CC[C@@]5(C(=O)O)[C@]4(C)CC[C@H]3C2(C)C)C(O)C(O)C1O (some centres undefined) | -11.8% | -1.8 | -31.6% | -29.5 | -23.2% | -40.5%
NC(=S)N/N=C1\CCCc2ccccc21 | 60.8% | 21.2 | 42.3% | 41.9 | 7.15% | 52.8%
CC12C(=O)C(C(c3ccccc3)=C1c1ccccc1)C1C(=O)OC(=O)C12 (centres undefined) | -6.8% | 2.8 | -0.15% | -1.6 | -11.9% | -6.65%
O=S1(=O)OCCOS(=O)(=O)C1C1c2ccccc2-c2ccccc21 | 13.4% | 2.95 | 18.7% | 7.6 | -1.25% | -32.3%
COC(=O)C1=CN(CCc2ccc(O)cc2)C(=O)C2C1CC(O)C2C (centres undefined) | 5.6% | -6.2 | 1.2% | -2.2 | -4.55% | -10.2%
